Experimental findings from the supplement of paper PMC12819154, “High-throughput peptide-centric local stability assay extends protein–ligand identification to membrane proteins, tissues and bacteria” (Nature Structural & Molecular Biology, 2025) are described below.

Compound in the test: CN[C@@H]1C[C@H]2O[C@@](C)([C@@H]1OC)n1c3ccccc3c3c4c(c5c6ccccc6n2c5c31)C(=O)NC4 [staurosporine]
The test can be described thus: log2 fold change of tryptic peptide abundance, ligand vs vehicle (limited proteolysis) (log2 ratio); higher = more trypsin-susceptible (destabilized). The note with it: ligand concentration: 20 uM; sample: mouse liver crude lysate; replicate design: treated separately.

UniProt Q61268, sequence (Q61268 whole entry): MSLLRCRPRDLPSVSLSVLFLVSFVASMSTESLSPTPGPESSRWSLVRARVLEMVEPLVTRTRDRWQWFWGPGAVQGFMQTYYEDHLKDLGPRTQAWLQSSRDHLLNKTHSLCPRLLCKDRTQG
UniProt O70318, sequence (O70318 whole entry): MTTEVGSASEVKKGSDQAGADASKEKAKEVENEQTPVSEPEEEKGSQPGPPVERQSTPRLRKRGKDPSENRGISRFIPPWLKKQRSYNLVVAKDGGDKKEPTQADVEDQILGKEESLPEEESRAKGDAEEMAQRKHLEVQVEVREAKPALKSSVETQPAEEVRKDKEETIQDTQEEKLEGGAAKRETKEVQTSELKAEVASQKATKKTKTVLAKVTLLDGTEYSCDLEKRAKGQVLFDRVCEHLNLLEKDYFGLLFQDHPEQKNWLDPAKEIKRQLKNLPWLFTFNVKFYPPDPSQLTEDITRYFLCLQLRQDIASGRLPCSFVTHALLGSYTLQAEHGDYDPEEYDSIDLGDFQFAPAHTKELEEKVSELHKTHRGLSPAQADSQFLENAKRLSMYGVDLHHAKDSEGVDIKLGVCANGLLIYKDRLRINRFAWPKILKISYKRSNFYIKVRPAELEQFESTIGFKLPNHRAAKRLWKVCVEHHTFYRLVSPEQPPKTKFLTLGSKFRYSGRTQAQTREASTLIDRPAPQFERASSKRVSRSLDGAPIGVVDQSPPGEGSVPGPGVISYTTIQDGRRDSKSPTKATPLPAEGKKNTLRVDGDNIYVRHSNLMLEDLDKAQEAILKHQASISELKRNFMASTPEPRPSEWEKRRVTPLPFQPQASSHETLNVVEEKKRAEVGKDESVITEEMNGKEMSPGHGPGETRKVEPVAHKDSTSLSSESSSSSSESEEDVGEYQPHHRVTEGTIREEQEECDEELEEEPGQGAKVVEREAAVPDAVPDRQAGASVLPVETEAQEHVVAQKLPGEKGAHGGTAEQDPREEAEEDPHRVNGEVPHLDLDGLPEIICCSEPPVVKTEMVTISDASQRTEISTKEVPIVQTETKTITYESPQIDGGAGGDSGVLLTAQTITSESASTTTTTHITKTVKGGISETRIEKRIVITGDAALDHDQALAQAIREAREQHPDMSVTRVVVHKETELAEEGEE
UniProt Q99LC5, sequence (Q99LC5 whole entry): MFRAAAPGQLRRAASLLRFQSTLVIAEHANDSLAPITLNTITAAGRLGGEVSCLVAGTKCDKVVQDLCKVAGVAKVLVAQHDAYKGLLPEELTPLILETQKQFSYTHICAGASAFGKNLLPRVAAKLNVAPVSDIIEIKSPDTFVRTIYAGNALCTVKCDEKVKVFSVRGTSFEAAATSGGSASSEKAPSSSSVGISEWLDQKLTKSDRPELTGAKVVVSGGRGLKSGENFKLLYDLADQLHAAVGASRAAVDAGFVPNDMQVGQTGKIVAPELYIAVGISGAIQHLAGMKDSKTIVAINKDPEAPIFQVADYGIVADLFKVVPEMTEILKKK
UniProt A2A974, sequence (A2A974 whole entry): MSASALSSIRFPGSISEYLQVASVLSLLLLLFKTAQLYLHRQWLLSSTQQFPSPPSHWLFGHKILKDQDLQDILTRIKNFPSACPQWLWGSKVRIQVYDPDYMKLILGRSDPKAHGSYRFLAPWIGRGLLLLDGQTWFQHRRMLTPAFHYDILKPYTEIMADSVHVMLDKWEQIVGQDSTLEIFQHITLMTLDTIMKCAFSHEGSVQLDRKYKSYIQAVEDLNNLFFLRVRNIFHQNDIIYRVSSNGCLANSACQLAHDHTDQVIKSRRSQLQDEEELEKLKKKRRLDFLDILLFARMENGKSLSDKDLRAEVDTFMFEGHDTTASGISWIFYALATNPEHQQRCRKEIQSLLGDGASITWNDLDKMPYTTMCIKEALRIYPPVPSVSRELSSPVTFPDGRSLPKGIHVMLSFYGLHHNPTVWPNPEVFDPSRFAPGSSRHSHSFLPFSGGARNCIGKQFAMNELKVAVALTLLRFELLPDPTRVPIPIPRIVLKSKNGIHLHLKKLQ
UniProt Q2TBE6, sequence (Q2TBE6 whole entry): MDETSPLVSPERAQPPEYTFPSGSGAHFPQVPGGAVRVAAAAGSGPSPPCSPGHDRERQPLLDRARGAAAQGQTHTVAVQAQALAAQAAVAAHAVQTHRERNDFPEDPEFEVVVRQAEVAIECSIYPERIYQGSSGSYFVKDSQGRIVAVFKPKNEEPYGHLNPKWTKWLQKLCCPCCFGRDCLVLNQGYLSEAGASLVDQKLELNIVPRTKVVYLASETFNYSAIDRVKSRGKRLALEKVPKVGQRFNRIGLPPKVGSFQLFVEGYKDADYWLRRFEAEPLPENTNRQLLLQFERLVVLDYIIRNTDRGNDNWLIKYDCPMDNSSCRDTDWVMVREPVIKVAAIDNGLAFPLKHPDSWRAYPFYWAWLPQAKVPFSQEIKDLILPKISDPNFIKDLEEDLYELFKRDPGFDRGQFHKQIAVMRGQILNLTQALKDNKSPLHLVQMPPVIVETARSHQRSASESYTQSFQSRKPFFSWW
UniProt O70579, sequence (O70579 whole entry): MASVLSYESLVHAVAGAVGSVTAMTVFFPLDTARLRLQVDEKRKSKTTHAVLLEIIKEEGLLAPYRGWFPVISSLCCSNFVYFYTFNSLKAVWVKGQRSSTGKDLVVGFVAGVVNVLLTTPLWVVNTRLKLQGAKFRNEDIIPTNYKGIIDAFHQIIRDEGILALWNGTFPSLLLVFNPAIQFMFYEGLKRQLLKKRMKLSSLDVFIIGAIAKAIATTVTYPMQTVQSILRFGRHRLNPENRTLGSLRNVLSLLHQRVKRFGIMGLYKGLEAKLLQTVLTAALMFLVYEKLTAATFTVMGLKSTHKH
UniProt Q9QXD1, sequence (Q9QXD1 whole entry): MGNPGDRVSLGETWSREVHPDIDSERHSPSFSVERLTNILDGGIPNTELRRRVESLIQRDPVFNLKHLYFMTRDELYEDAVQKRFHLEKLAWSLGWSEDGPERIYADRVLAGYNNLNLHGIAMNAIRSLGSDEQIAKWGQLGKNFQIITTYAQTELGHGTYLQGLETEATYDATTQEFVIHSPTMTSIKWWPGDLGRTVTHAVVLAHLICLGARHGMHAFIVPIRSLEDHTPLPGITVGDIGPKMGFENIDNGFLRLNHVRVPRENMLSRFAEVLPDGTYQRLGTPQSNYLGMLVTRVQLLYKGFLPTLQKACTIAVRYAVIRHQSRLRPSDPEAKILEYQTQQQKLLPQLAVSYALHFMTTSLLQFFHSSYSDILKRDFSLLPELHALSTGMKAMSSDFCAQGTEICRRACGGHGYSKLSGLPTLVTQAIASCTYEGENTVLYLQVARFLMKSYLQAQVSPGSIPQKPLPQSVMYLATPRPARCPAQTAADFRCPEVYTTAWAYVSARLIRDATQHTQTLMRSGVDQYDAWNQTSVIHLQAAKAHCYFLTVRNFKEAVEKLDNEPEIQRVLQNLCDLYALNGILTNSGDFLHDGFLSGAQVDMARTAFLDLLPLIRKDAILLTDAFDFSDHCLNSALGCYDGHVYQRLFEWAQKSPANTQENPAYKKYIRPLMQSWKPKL
UniProt P36552, sequence (P36552 whole entry): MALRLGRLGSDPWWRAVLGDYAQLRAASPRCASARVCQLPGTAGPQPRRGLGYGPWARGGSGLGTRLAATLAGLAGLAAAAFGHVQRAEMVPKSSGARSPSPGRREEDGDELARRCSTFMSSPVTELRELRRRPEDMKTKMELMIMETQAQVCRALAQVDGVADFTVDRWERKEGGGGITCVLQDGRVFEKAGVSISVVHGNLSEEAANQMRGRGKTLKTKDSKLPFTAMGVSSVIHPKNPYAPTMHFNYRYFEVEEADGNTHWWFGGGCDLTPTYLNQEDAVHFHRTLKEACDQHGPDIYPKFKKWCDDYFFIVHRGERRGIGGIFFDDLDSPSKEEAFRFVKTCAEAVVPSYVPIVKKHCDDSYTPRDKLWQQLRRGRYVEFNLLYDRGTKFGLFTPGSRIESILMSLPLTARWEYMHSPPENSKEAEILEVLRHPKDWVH
UniProt Q61694, sequence (Q61694 whole entry): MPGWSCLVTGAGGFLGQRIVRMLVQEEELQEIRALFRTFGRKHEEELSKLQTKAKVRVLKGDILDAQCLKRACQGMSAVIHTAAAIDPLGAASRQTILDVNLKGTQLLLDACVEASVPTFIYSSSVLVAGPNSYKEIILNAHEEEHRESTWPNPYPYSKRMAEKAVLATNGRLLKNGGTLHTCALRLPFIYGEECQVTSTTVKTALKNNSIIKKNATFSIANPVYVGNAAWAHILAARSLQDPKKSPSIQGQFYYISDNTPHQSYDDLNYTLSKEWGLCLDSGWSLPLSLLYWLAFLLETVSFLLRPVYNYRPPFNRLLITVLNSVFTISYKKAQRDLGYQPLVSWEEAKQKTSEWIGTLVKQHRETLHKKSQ
UniProt O55125, sequence (O55125 whole entry): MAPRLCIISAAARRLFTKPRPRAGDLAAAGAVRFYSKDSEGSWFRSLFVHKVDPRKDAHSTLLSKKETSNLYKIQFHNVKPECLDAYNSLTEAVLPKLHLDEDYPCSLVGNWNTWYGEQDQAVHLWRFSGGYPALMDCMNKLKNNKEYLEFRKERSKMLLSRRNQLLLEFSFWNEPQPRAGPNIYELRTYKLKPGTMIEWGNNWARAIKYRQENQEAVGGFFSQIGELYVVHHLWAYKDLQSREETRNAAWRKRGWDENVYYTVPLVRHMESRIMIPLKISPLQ
UniProt Q9DB30, sequence (Q9DB30 whole entry): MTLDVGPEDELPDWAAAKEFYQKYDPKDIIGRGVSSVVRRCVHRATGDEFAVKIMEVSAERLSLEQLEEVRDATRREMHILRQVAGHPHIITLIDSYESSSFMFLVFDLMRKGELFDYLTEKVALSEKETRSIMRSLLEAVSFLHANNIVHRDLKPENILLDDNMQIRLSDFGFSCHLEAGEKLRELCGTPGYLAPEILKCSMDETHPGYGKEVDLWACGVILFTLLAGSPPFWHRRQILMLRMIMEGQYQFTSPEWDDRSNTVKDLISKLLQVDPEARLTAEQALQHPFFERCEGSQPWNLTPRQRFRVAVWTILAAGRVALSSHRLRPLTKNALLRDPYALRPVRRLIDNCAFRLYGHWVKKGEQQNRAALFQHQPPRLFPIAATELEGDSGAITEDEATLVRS

For the target “UniProt O55125 (peptide sequence: NNKEYLEFR, peptide start residue: 144)”, the log2 fold change was 0.432. “UniProt Q8BHC4 (peptide sequence: HVVQPGYPAHR, peptide start residue: 37)”: the log2 fold change came to 0.384. In the case of “UniProt P70451 (peptide sequence: NCLVGENNTLK, peptide start residue: 690)” it was -2; in that of “UniProt Q04899 (peptide sequence: HANIVTLHDLIHTDR, peptide start residue: 176)”, -3.35; in that of “UniProt P55264 (peptide sequence: ELFDELVK, peptide start residue: 63)”, -2.24. For the target “UniProt Q6P9R2 (peptide sequence: EVLEGLEYLHK, peptide start residue: 129)”, the log2 fold change was -0.823. Regarding “UniProt A2A8Z1 (peptide sequence: VVLPTFILERR, peptide start residue: 391)”, the log2 fold change came to 0.538.

Turning to “UniProt Q99J56 (peptide sequence: GGVSGFGVPPASMR, peptide start residue: 215)”, the log2 fold change worked out at 0.327. “UniProt Q8C0K5 (peptide sequence: GEHTYSGIIHAFK, peptide start residue: 164)”: the log2 fold change was 0.837.

As for “UniProt Q60855 (peptide sequence: DLKPENILVDRDFHIK, peptide start residue: 138)”, the log2 fold change was 1.33. As to “UniProt O70318 (peptide sequence: RVTPLPFQPQASSHETLNVVEEK, peptide start residue: 654)”, the log2 fold change is -0.88. As for “UniProt Q9JIZ0 (peptide sequence: LAGICTIQLK, peptide start residue: 207)”, the log2 fold change was found to be 0.276.

For the target “UniProt P36552 (peptide sequence: NPYAPTMHFNYR, peptide start residue: 240)”, the log2 fold change is -0.601. In the case of “UniProt O70579 (peptide sequence: NVLSLLHQR, peptide start residue: 249)” it was 0.904.

As for “UniProt Q923T9 (peptide sequence: GAILTTMLVSR, peptide start residue: 302)”, the log2 fold change was -0.876. On to “UniProt Q8VEB1 (peptide sequence: DLKPENILLDDYGHIR, peptide start residue: 311)”, for which the log2 fold change was -0.743. For the target “UniProt Q9CYH2 (peptide sequence: LGVWYNSFR, peptide start residue: 145)”, the log2 fold change is -2.12. In the case of “UniProt Q8R0Y8 (peptide sequence: MQTAGVTGHQHGSILSTLR, peptide start residue: 254)” it was 0.401. As to “UniProt O35495 (peptide sequence: LADFGLAR, peptide start residue: 853)”, the log2 fold change is -1.69.

As to “UniProt P34914 (peptide sequence: NWKWSCK, peptide start residue: 471)”, the log2 fold change turned out to be 0.437. Take “UniProt Q9QXD1 (peptide sequence: LFEWAQK, peptide start residue: 649)”: the log2 fold change was -0.551. As for “UniProt Q61694 (peptide sequence: EIILNAHEEEHR, peptide start residue: 136)”, the log2 fold change was -0.448. To “UniProt Q2TBE6 (peptide sequence: RFEAEPLPENTNR, peptide start residue: 276)” belongs -2.23; to “UniProt P35980 (peptide sequence: TNSTFNQVVLK, peptide start residue: 39)”, 0.658.

With “UniProt P26443 (peptide sequence: HYSEAAADREDDPNFFK, peptide start residue: 52)”, the log2 fold change was determined as 0.262.

Take “UniProt Q9DCW4 (peptide sequence: VDLLFLGK, peptide start residue: 117)”: the log2 fold change was found to be 0.27. For “UniProt Q9D710 (peptide sequence: EFNLNELYQR, peptide start residue: 254)”, the log2 fold change was -0.349.

Consider “UniProt Q8CIE6 (peptide sequence: VTTVTEIGKDVIGLR, peptide start residue: 1203)”, for which the log2 fold change was -0.699. Take “UniProt A2A974 (peptide sequence: SLSDKDLR, peptide start residue: 303)”: the log2 fold change came out at 0.2.

For “UniProt Q05421 (peptide sequence: FGPVFTLHLGQR, peptide start residue: 64)”, the log2 fold change is 0.247. In the case of “UniProt P53395 (peptide sequence: DRTEPVTGFQK, peptide start residue: 251)” it was 0.423; in that of “UniProt Q9QZ05 (peptide sequence: DLKPVNIFLDSDDHVK, peptide start residue: 846)”, -1.48; in that of “UniProt Q925I1 (peptide sequence: LGKPSLVR, peptide start residue: 278)”, 0.434. For “UniProt Q9DB30 (peptide sequence: IMEVSAER, peptide start residue: 54)”, the log2 fold change was -3.03. On to “UniProt Q61268 (peptide sequence: TQAWLQSSR, peptide start residue: 94)”, for which the log2 fold change was 0.77. In the case of “UniProt Q9JLB2 (peptide sequence: DRFASAVPHTTR, peptide start residue: 505)” it was 0.704; in that of “UniProt Q9JHU4 (peptide sequence: SNLPDNLK, peptide start residue: 2024)”, 0.261.

For the target “UniProt Q61578 (peptide sequence: NVINTFTQTAR, peptide start residue: 94)”, the log2 fold change worked out at 0.834.

In the case of “UniProt Q91XU3 (peptide sequence: VYIGEEEKK, peptide start residue: 252)”, the log2 fold change was -1.32. “UniProt P33622 (peptide sequence: GWMDNHFR, peptide start residue: 61)”: the log2 fold change turned out to be 0.483. “UniProt Q99LC5 (peptide sequence: TIYAGNALCTVK, peptide start residue: 147)”: the log2 fold change was found to be 0.35. Turning to “UniProt Q91YQ1 (peptide sequence: STVGVDFALK, peptide start residue: 38)”, the log2 fold change came to 0.602. In the case of “UniProt Q8R123 (peptide sequence: LSMVPSSAR, peptide start residue: 125)” it was -0.276. In the case of “UniProt Q3U3Q1 (peptide sequence: VIELPLRPQLSLDCR, peptide start residue: 230)” it was -2. Take “UniProt P18653 (peptide sequence: ADPSQFELLK, peptide start residue: 57)”: the log2 fold change was -1.44.
